Source: PubChem BioAssay (NCI)
This is part of a sample that, as a whole, favours compounds with a hit. Of some 79,000 tested, about 15% had one in any assay. Unmarked numbers belong to inactive results. Active and inactive are the calls of the source. Cut-off read from the data, not from the text of the source: active = growth inhibition above about 70%; inactive = the rest.

Legend:
[1] = NCI Yeast Anticancer Drug Screen. Data for the rad50 strain (AID 155);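 note: 0% = growth of vehicle-only cultures of the same strain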; details: S. cerevisiae rad50 strain growth inhibition; at 50.0 µM; active compounds read high
Outline: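 Compounds were tested on a yeast strain with an engineered DNA damage repair alteration; the reported value is growth inhibition normalised to vehicle treatment.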

[2] = NCI Yeast Anticancer Drug Screen. Data for the mec2-1 strain (AID 157); details: S. cerevisiae mec2-1 strain, at 50.0 µM, active compounds read high
Outline: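 Each compound was tested on mec2-1 yeast, a strain altered in DNA damage repair or cell cycle control. Growth inhibition is reported relative to vehicle.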

[3] = NCI Yeast Anticancer Drug Screen. Data for the cln2 rad14 strain (AID 165);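 note: 0% = growth equal to vehicle treated cultures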; details: S. cerevisiae cln2 rad14 strain, at 50.0 µM, active compounds read high
Outline: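 Test compounds were added to cln2 rad14 yeast cultures; inhibition of growth was then determined by comparison with vehicle treatment.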

[4] = NCI Yeast Anticancer Drug Screen. Data for the bub3 strain (AID 167); details: S. cerevisiae bub3 mutant strain, at 50.0 µM, active compounds read high
Outline: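 Growth of a checkpoint-deficient yeast mutant is measured after compound exposure. Values represent inhibition relative to vehicle.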

[5] = NCI Yeast Anticancer Drug Screen. Data for the sgs1 mgt1 strain (AID 161);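 note: 0% = growth of cultures given vehicle only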; details: S. cerevisiae sgs1 mgt1 strain, at 50.0 µM, active compounds read high
Outline: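 Test agents were incubated with a DNA-repair-mutant yeast strain. Growth was then read and compared against vehicle-treated controls.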

[6] = NCI Yeast Anticancer Drug Screen. Data for the mlh1 rad18 strain (AID 175); details: S. cerevisiae mlh1 rad18 strain growth inhibition; at 50.0 µM; active compounds read high
Outline: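 Inhibition values reflect reduced growth of mutant yeast versus vehicle-treated controls following compound exposure; the mutations affect DNA damage repair.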

## CCCCCCCCCOc1ccc2ccccc2c1
[1]
  growth inhibition: -16.9%
[2]
  growth inhibition: 16.1%
[3]
  growth inhibition: -17.9%
[4]
  growth inhibition: -15.2%

## CC12CCC3C(CCC4CC(OC5CCCCO5)CCC43C)C1CC/C2=C/C#N (centres undefined)
[1]
  growth inhibition: 29.4%
[5]
  growth inhibition: 10.1%
[3]
  growth inhibition: 10.3%
[4]
  growth inhibition: 1.75%
[6]
  growth inhibition: -2.65%

## O=C(NCCS(=O)(=O)N1C(=O)C2CCCN2C(=O)[C@@H]1Cc1ccccc1)OCc1ccccc1 (some centres undefined)
[1]
  growth inhibition: -4.35%
[5]
  growth inhibition: -4.35%
[3]
  growth inhibition: 19.4%
[4]
  growth inhibition: 5.8%
[6]
  growth inhibition: 26.1%

## CCCC1(C)COC(=O)OC1
[1]
  growth inhibition: 6%
[5]
  growth inhibition: 17.5%
[3]
  growth inhibition: 13.9%
[4]
  growth inhibition: 7.1%
[6]
  growth inhibition: 19.9%

## O=C(O)CCCc1ccc(N(CCO)CCO)cc1
[1]
  growth inhibition: 5.3%
[5]
  growth inhibition: -3.1%
[3]
  growth inhibition: 18%
[4]
  growth inhibition: 8.05%
[6]
  growth inhibition: 19%

## Nc1ccccc1C(F)(F)F
[1]
  growth inhibition: 2.45%
[5]
  growth inhibition: 1.2%
[3]
  growth inhibition: 4.1%
[4]
  growth inhibition: 3.3%
[6]
  growth inhibition: 8.25%

## CC(=O)/C(=C\n1c(=S)[nH]c2ccc([N+](=O)[O-])cc21)C(=O)Nc1ccccc1C
[1]
  growth inhibition: 2.1%
[5]
  growth inhibition: -5.05%
[3]
  growth inhibition: -2.8%
[4]
  growth inhibition: -20.4%
[6]
  growth inhibition: -7.3%

## C[C@H](C(=O)C12CC3CC(CC(C3)C1)C2)[C@H](O)c1ccccc1
[1]
  growth inhibition: 5.85%
[5]
  growth inhibition: -10.8%
[3]
  growth inhibition: 17%
[4]
  growth inhibition: -11.5%
[6]
  growth inhibition: -18.2%

## O=C(Nc1ccc(Cl)cc1)Oc1ccc(Br)cc1Br
[1]
  growth inhibition: 10.9%
[5]
  growth inhibition: 10.7%
[3]
  growth inhibition: 4.65%
[4]
  growth inhibition: -2.7%
[6]
  growth inhibition: 13.2%

## CCOC(=O)COc1cc2c(cc1Cc1ccc3c(c1)OCO3)OCO2
[1]
  growth inhibition: 0.6%
[5]
  growth inhibition: -0.7%
[3]
  growth inhibition: 5.65%
[4]
  growth inhibition: 16.2%
[6]
  growth inhibition: 0.95%

## c1ccc(C(=C2CCCCCCCCCCCCC2)c2ccccc2)cc1
[1]
  growth inhibition: -25.2%
[5]
  growth inhibition: -2.9%
[3]
  growth inhibition: -2%
[4]
  growth inhibition: 25%
[6]
  growth inhibition: -24%

## CN1c2ccccc2SC1(C)CCC(=O)O (centres undefined)
[1]
  growth inhibition: 21.5%
[5]
  growth inhibition: 37.6%
[3]
  growth inhibition: 6%
[4]
  growth inhibition: 29.6%
[6]
  growth inhibition: 7.65%

## Fc1cccc(-c2nnc(-c3cccc4ccccc34)o2)c1
[1]
  growth inhibition: -8.65%
[5]
  growth inhibition: -0.5%
[3]
  growth inhibition: -49.8%
[4]
  growth inhibition: 1.45%
[6]
  growth inhibition: -5.1%

## COc1ccc(OC)c(CSc2ccc(OC)c(OC)c2)c1
[1]
  growth inhibition: 18.7%
[5]
  growth inhibition: 43.8%
[3]
  growth inhibition: 13.8%
[4]
  growth inhibition: 57.9%
[6]
  growth inhibition: 33%

## COc1cc2ccnc(CCCc3nccc4cc(OC)c(OC)cc34)c2cc1OC
[1]
  growth inhibition: -30.1%
[5]
  growth inhibition: -27.4%
[3]
  growth inhibition: -1.9%
[4]
  growth inhibition: -1.75%
[6]
  growth inhibition: -9.3%

## O=C1NC(c2ccc(Cl)cc2)(c2ccc(Cl)cc2)C(=O)N1Cl
[1]
  growth inhibition: -4.8%
[5]
  growth inhibition: 8.05%
[3]
  growth inhibition: 16.9%
[4]
  growth inhibition: 11.6%
[6]
  growth inhibition: -16.4%

## Cc1c([N+](=O)[O-])ccn1C
[1]
  growth inhibition: -1.55%
[5]
  growth inhibition: -5.7%
[3]
  growth inhibition: 9.25%
[4]
  growth inhibition: 7.2%
[6]
  growth inhibition: -3.7%

## Cc1ccc(/C=C/C(=O)c2sc(C(N)=S)nc2C)cc1
[1]
  growth inhibition: 35.9%
[5]
  growth inhibition: 8.15%
[3]
  growth inhibition: 16.3%
[4]
  growth inhibition: 11.2%
[6]
  growth inhibition: 39%

## Cc1ccc(S(=O)(=O)Oc2cccc(C)c2)cc1
[1]
  growth inhibition: 1.1%
[5]
  growth inhibition: 23%
[3]
  growth inhibition: -69%
[4]
  growth inhibition: 14.7%
[6]
  growth inhibition: 33.7%

## CCOC(=O)NN(C(=O)OCC)c1c(C)cc(C)c(N(NC(=O)OCC)C(=O)OCC)c1C
[1]
  growth inhibition: 1.7%
[5]
  growth inhibition: 12.4%
[3]
  growth inhibition: 23.9%
[4]
  growth inhibition: 16.4%
[6]
  growth inhibition: 22.6%

## CC(NCc1cc(O)c(CNC(C)c2ccccc2)cc1O)c1ccccc1 (centres undefined)
[1]
  growth inhibition: 4.55%
[5]
  growth inhibition: 17.1%
[3]
  growth inhibition: 25.2%
[4]
  growth inhibition: 12.4%
[6]
  growth inhibition: 1.95%

## COC(=O)c1ccc(Cl)nc1
[1]
  growth inhibition: 0.85%
[5]
  growth inhibition: -9.7%
[3]
  growth inhibition: -6.75%
[4]
  growth inhibition: -11.1%
[6]
  growth inhibition: -10.3%

## CC(C)NC(=O)OCCN=C1c2ccccc2C(Br)C(Br)c2ccccc21 (centres undefined)
[1]
  growth inhibition: 3.25%
[5]
  growth inhibition: 2.05%
[3]
  growth inhibition: 1.1%
[4]
  growth inhibition: 4.9%
[6]
  growth inhibition: 8.6%

## Cc1nc2ccccc2n1CCC(N)=O
[1]
  growth inhibition: 24.6%
[5]
  growth inhibition: 6.1%
[3]
  growth inhibition: 12.3%
[4]
  growth inhibition: -26.9%
[6]
  growth inhibition: -2.35%

## COC(=O)[C@@]12OC[C@]34[C@H]([C@@H](O)[C@@H]1O)[C@@]1(C)CC(=O)C(O)=C(C)[C@@H]1C[C@H]3OC(=O)[C@H](OC(=O)/C=C(\C)C(C)CO)[C@@H]24 (some centres undefined)
[1]
  growth inhibition: -0.7%
[5]
  growth inhibition: -13.3%
[3]
  growth inhibition: -1.7%
[4]
  growth inhibition: -18.9%
[6]
  growth inhibition: -28.8%

## Cc1cc2ccccc2n1CC(=O)N1CCCC1
[1]
  growth inhibition: -14.8%
[5]
  growth inhibition: -23.6%
[3]
  growth inhibition: 0.8%
[4]
  growth inhibition: 15.9%
[6]
  growth inhibition: -11.8%

## C=C1C(=O)O[C@@H]2[C@@H]3[C@@H](C)C(=O)C=C[C@]3(C)CC[C@@H]12
[1]
  growth inhibition: -15.9%
[5]
  growth inhibition: -11.2%
[3]
  growth inhibition: 7.05%
[4]
  growth inhibition: -35.6%
[6]
  growth inhibition: -14.9%

## CC1=Nc2c(C)noc2CC(c2ccccc2O)C1 (centres undefined)
[1]
  growth inhibition: -1.5%
[5]
  growth inhibition: -2.05%
[3]
  growth inhibition: 27.2%
[4]
  growth inhibition: -15.8%
[6]
  growth inhibition: -5.35%

## NNC(=O)Cc1ccc2ccccc2c1
[1]
  growth inhibition: 12.3%
[5]
  growth inhibition: 4.45%
[3]
  growth inhibition: -7.05%
[4]
  growth inhibition: 4.6%
[6]
  growth inhibition: 12%

## CCCNC(=O)OCC#CCOC(=O)NCCC
[1]
  growth inhibition: 2.5%
[5]
  growth inhibition: 15.4%
[3]
  growth inhibition: -38.5%
[4]
  growth inhibition: 12.5%
[6]
  growth inhibition: -6.1%

## O=C(O)CS(=O)(=O)CC(=O)O
[1]
  growth inhibition: -10.3%
[5]
  growth inhibition: -10.2%
[3]
  growth inhibition: -6.65%
[4]
  growth inhibition: -23.4%
[6]
  growth inhibition: -12.1%

## Cc1cc(N2CCOCC2)nc2ccc(Cc3ccc4nc(N5CCOCC5)cc(C)c4c3)cc12
[1]
  growth inhibition: 13.5%
[5]
  growth inhibition: -32.2%
[3]
  growth inhibition: -24.2%
[4]
  growth inhibition: -4.65%
[6]
  growth inhibition: -4.4%

## O=C(Nc1cccc(Cl)c1Cl)Oc1cccc2ccccc12
[1]
  growth inhibition: 21.4%
[5]
  growth inhibition: 12.4%
[3]
  growth inhibition: 8.65%
[4]
  growth inhibition: 24.5%
[6]
  growth inhibition: 16.4%

## CSc1ccc(NC(=O)Nc2cc(C)c(C)cc2C)cc1
[1]
  growth inhibition: 16.6%
[5]
  growth inhibition: 6.75%
[3]
  growth inhibition: 21.4%
[4]
  growth inhibition: 14.5%
[6]
  growth inhibition: 2.85%

## COc1cc([C@@H]2OC(=O)C3C2C(=O)O[C@H]3c2ccc(O)c(OC)c2)ccc1O (some centres undefined)
[1]
  growth inhibition: 7.55%
[5]
  growth inhibition: 9.25%
[3]
  growth inhibition: 17.4%
[4]
  growth inhibition: 0.55%
[6]
  growth inhibition: 24.2%

## O=C(O)COc1cc2c(cc1Cc1ccc3c(c1)OCO3)OCO2
[1]
  growth inhibition: 2.5%
[5]
  growth inhibition: 0.25%
[3]
  growth inhibition: 1.15%
[4]
  growth inhibition: 10.3%
[6]
  growth inhibition: 8.35%

## O=[N+]([O-])c1cccc([I+]c2cccc([N+](=O)[O-])c2)c1
[1]
  growth inhibition: 98.5% (active)
[5]
  growth inhibition: 97.7% (active)
[3]
  growth inhibition: 96.5% (active)
[4]
  growth inhibition: 97.2% (active)
[6]
  growth inhibition: 98.2% (active)

## COc1cc2c(cc1OC)C(Cl)C(c1ccc(Cl)c(Cl)c1)=C2Cl (centres undefined)
[1]
  growth inhibition: -0.65%
[5]
  growth inhibition: -4.6%
[3]
  growth inhibition: -0.25%
[4]
  growth inhibition: -4.15%
[6]
  growth inhibition: -5.05%

## Cc1ccccc1-c1c(N)nc(N)nc1C(=O)Nc1nccs1
[1]
  growth inhibition: -26.6%
[5]
  growth inhibition: -39.6%
[3]
  growth inhibition: -3.85%
[4]
  growth inhibition: -28.1%
[6]
  growth inhibition: -7.9%

## O=C1C[C@@H]2[C@@H](CCC23CCCC3)N1
[1]
  growth inhibition: 17.8%
[5]
  growth inhibition: -9.75%
[3]
  growth inhibition: 20.4%
[4]
  growth inhibition: 15.2%
[6]
  growth inhibition: 20.6%

## [Co+2].[NH-]C(Cc1ccc(O)cc1)C(=O)O.[NH-]C(Cc1ccc(O)cc1)C(=O)O (centres undefined)
[1]
  growth inhibition: 56.5%
[5]
  growth inhibition: 5.8%
[3]
  growth inhibition: 16.3%
[4]
  growth inhibition: 16%
[6]
  growth inhibition: 34%
